In the library only some 2.3% were active in any assay of this set; here they are far more common.
pPAFAH FP inh: pPAFAH (human) enzyme inhibition; AID 463082; inhibition, % at 3.39 µM; recombinant pPAFAH, FP-rhodamine probe fluorescence polarization; Q13093; 1.5% of 330,000 active;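 active means inhibition above the mean inhibition across the screen plus 3 SD, cut at about 25% in these data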;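 further: inhibitors block binding of the rhodamine activity-based probe so polarization drops; 0% = enzyme with DMSO and 100% = wells lacking pPAFAH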
Target sequence (Q13093 whole entry, looked up): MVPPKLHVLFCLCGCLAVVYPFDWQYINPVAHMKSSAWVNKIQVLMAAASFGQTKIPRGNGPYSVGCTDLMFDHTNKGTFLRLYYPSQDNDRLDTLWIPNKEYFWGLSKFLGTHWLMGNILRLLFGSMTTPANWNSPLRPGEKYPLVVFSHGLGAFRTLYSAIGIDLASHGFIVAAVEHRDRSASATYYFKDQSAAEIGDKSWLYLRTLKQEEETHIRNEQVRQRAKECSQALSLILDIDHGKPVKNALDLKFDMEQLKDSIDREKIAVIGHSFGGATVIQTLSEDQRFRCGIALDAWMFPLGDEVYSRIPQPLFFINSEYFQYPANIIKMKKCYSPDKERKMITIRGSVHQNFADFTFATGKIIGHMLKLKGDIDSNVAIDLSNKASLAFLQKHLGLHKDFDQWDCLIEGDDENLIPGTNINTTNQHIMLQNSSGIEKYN
PME-1 inh: blocks human protein phosphatase methylesterase 1; Q9Y570; recombinant PME-1, FP-Rh probe fluorescence polarization; inhibition, % at 5.9 µM; 0.53% of 320,000 active; AID 2130;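 active means inhibition above the campaign mean of all compounds plus 3 SD, cut at about 26% in these data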;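 further: competitive labeling of PME-1 active site by serine hydrolase directed probe; 0% = PME-1 with DMSO and 100% = wells lacking PME-1 enzyme; inhibitors block probe labeling so polarization falls and inhibition rises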
Fam108B inh: counter-screen for RBBP9 inhibitors: inhibitors of mouse Fam108B; recombinant Fam108B, FP-Rh probe fluorescence polarization; inhibition, % at 9.51 µM; 0.33% of 300,000 active;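 active means inhibition above the screen mean inhibition plus 3 SD, computed separately per campaign, cut at about 18% in these data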;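 further: inhibitors lower polarization as less probe binds the enzyme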
PAD4 FP inh: inhibitors of human PAD4 | 0.41% of 330,000 active | recombinant PAD4, RCA probe fluorescence polarization | inhibition, % at 6.36 µM | Q9UM07;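 active means percent inhibition above a cutoff equal to the mean of all tested compounds plus 3 SD, cut at about 15% in these data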;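 further: 0% = PAD4 with RCA probe and DMSO and 100% = probe without PAD4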
GSTO1 inh: GSTO1 inhibition, counter-screen for RBBP9 inhibitors. inhibition, % at 5.96 µM. P78417. recombinant GSTO1, activity-based probe fluorescence polarization. 1.1% of 300,000 active;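 active means inhibition above the campaign mean inhibition plus 3 SD, cut at about 35% in these data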;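 further: 0% = GSTO1-1 with DMSO and 100% = wells lacking GSTO1-1 enzyme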
GSTO1 confirm: GSTO1 (human) inhibition, confirmation | shares compounds with GSTO1 inh | recombinant GSTO1, probe fluorescence polarization | inhibition, % at 5.96 µM | 54% of 2,400 active;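 active means inhibition above the primary screen's cutoff, its mean inhibition plus 3 SD, cut at about 35% in these data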;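 further: loss of polarization as inhibitors block binding of rhodamine sulfonate ester activity probe; 0% = GSTO1 with DMSO and 100% = wells lacking GSTO1 enzyme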
GSTO1 recomb ABPP: GSTO1 (human) inhibition by gel ABPP; shares compounds with GSTO1 inh; recombinant GSTO1, gel ABPP SE-Rh probe fluorescence; inhibition, % at 1 µM; 30% of 130 active; AID 463110;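 active means inhibition of the enzyme GSTO1 above about 75%, limit read from the data; inactive means inhibition below that limit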
An asterisk follows results filed as active; / = no result given.

SMILES | pPAFAH FP inh | PME-1 inh | Fam108B inh | PAD4 FP inh | GSTO1 inh | GSTO1 confirm | others
Cc1ccc(N2C(=O)NC(NC(=O)C3CC3)(C(F)(F)F)C2=O)cc1 (stereo unspecified) | 4 | -5 | 3 | -2 | 4 | /
NC(=O)c1ccc(Oc2ccc3ccc(=O)oc3c2)c([N+](=O)[O-])c1 | 8 | 23 | 6 | 0 | -2 | /
COc1ccccc1NC(=O)COC(=O)Cc1cccs1 | 18 | -8 | 4 | -3 | 6 | /
O=C(NC1CCCCC1)C(c1cccnc1)N(C(=O)CCl)c1ccccc1Cl (stereo unspecified) | 3 | 5 | 1 | -2 | 88* | 83* | GSTO1 recomb ABPP=40
Cc1ccc(S(=O)(=O)Oc2ccc(C3C4=C(CCCC4=O)N(CCC(=O)O)C4=C3C(=O)CCC4)cc2Cl)cc1 | 2 | 3 | 1 | -2 | 62* | 61*
O=C(NCCN1CCOCC1)Nc1ccccc1 | -5 | 2 | 3 | 2 | 3 | /
O=C(COC(=O)c1ccc[n+]([O-])c1)Nc1ccc([N+](=O)[O-])cc1Cl | -1 | / | / | -4 | / | /
CCOc1cc(C2C3=C(CCCC3=O)N(CCC(=O)O)C3=C2C(=O)CCC3)ccc1OS(=O)(=O)c1ccc(C)cc1 | 6 | 2 | 0 | 1 | 78* | 70*
CCOC(=O)C1=C(C)N(c2ccc(OC)cc2)C(=O)/C1=C\c1ccc(O)c(OCC)c1 | 8 | 4 | 5 | -3 | 57* | 9
N#Cc1ccc(/C=N/NC(=S)Nc2ccc(S(=O)(=O)N3CCOCC3)cc2)cc1 | 3 | -1 | -1 | -3 | -15 | /
COC(=O)c1sccc1NC(=S)N1CCN(C)CC1 | 1 | 10 | -3 | 4 | 4 | /
Cc1ccc(NC(=O)CCn2c(=O)[nH]c3ccsc3c2=O)cc1F | -1 | 0 | -3 | -1 | 6 | /
CN1CC=C2C(C#N)=C(N)C(C#N)(C#N)C(CCc3ccccc3)C2C1 (stereo unspecified) | 3 | 3 | 2 | 2 | 2 | /
Nc1c(Cl)ncnc1N/N=C/c1cccc(O)c1 | 2 | 2 | 2 | -4 | 45* | 9
CC(=O)N(Cc1ccc(F)cc1)C1=C(NCCc2ccccc2)C(=O)c2ccccc2C1=O | 6 | 9 | 12 | 8 | 44* | 46*
COc1ccc(-c2ccc(=O)n(Cc3ccccc3)n2)cc1 | 5 | 2 | 0 | -2 | 6 | /
COc1ccc(OC)c(N2C(=O)CC(C(C)c3ccccc3)C2=O)c1 (stereo unspecified) | -2 | -5 | 0 | 1 | 7 | /
CN(CC(=O)NCCCc1ccccc1)S(=O)(=O)c1ccc(Br)cc1 | 5 | -7 | 0 | 1 | 8 | /
CC(C)(C)c1cc[n+](C2=C([O-])c3ccccc3C(=O)/C2=N\S(=O)(=O)c2ccccc2)cc1 | 0 | 11 | 5 | -3 | 87* | 81*
O=C1N=C(N2CCOCC2)S/C1=C\c1ccccc1OS(=O)(=O)c1ccccc1 | 2 | 6 | 0 | 1 | 2 | /
CN(CC1COc2ccccc2O1)C(=O)c1ccc(Cl)c(S(=O)(=O)N2CCCCCC2)c1 (stereo unspecified) | 5 | 5 | / | 1 | / | /
Cn1nnnc1Sc1ncnc2scc(-c3ccc(Cl)cc3)c12 | 11 | 7 | / | 11 | / | /
CCN(CC)CCn1c(=S)[nH]c2ccc(Br)cc2c1=O | 2 | -9 | -3 | 4 | 4 | /
CC(C)N(C(=O)[C@H]1C[C@H](CC(=O)NCCC2=CCCCC2)C(=O)N2CCc3c([nH]c4ccc(Cl)cc34)[C@]12C)C(C)C | -2 | / | / | 1 | / | /
O=C(/C=C/c1ccc(O)cc1)c1ccc(NC2=C(N3CCCCC3)C(=O)c3ccccc3C2=O)cc1 | 7 | 5 | 10 | 10 | 65* | 51*
Cc1c(O)cc2c(c1O)C(=O)CC(c1ccc(O)cc1)O2 (stereo unspecified) | 32* | -1 | 2 | -1 | 51* | 10
CCOc1ccc(C(c2c(C)[nH][nH]c2=O)c2c(C)[nH][nH]c2=O)cc1OC | -5 | -9 | 1 | 7 | 42* | 1
O=C(OCC(=O)N1CCCC1=O)c1nc(Cl)c(Cl)c(Cl)c1Cl | -1 | -6 | 0 | -5 | 40* | 24
NC1=NC(=O)/C(=C\c2cc([N+](=O)[O-])ccc2Cl)S1 | 3 | -1 | -3 | 4 | 46* | 11

High-throughput results (PubChem)
